In PubChem BioAssay:
Activity calls are given as the source filed them. Unless noted, how the calls were made is not given here.

Key:
[1] = compounds binding Alexa647 anti-His antibody – biochemical, small-molecule microarray, 635 nm fluorescence, artefact control for SMM control protein annotation, primary screen (AID 1128); conditions: higher = more signal;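 further: score merges feature fluorescence with signal-to-noise for each printed compound spot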
[2] = system: Human papillomavirus type 1a E7 protein (residues 1-88); experiment: HPV1a E7 small-molecule binders, primary screen, biochemical, small-molecule microarray, residues 1-88, 635 nm (AID 1129); conditions: small-molecule microarray binding, fluorescence 635 nm; higher = more signal
[3] = molecular target: Focal adhesion kinase 1 (Homo sapiens) (UniProt Q05397); experiment: PTK2 protein binding on printed compound slides – biochemical, small-molecule microarray, 635/667 nm fluorescence, BSA, DTT, primary screen (AID 1130); conditions: 635 nm fluorescence, higher = more signal;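 further: composite of spot emission at 667 nm and signal to noise over triplicate slides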
[4] = system: Fibrinogen (Alexa647-labelled); experiment: Alexa647-fibrinogen binding to printed small molecules – biochemical, small-molecule microarray, 635/667 nm fluorescence, artefact control for SMM control-protein annotation, profiling panel (AID 1131); conditions: fibrinogen-A647 binding fluorescence, higher = more signal;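 further: z-score merges 667 nm fluorescence with per-spot signal-to-noise over triplicate slides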
[5] = molecular target: Follistatin (Homo sapiens) (UniProt P19883); experiment: FST protein binding to printed compounds – biochemical, small-molecule microarray, 635/667 nm fluorescence, primary screen (AID 1132); conditions: 635 nm fluorescence, higher = more signal
[6] = molecular target: Fibroblast growth factor 2 (Homo sapiens) (UniProt P09038); experiment: basic fibroblast growth factor binding to printed compounds – biochemical, small-molecule microarray, 635/667 nm fluorescence, primary screen (AID 1133); conditions: FGF2, fluorescence 635/667, higher = more signal
[7] = JC-1 mitochondrial potential readout, lung cancer cells – cell-based, A549, JC-1 fluorescence, basal, 24 h, 100 nL, profiling panel (AID 1138); conditions: higher = more signal;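 further: A549 lung adenocarcinoma cells under basal conditions with no added stimulus; test concentration not given here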
Lefty1 = Lefty1 protein binding to printed compounds – biochemical, small-molecule microarray, 635/667 nm fluorescence, primary screen (AID 1139); conditions: fluorescence 635/667, higher = more signal
[8] = system: wheat germ agglutinin (Triticum aestivum), Alexa647-labelled; experiment: Alexa647-WGA lectin binding to printed small molecules – biochemical, small-molecule microarray, 635/667 nm fluorescence, artefact control for SMM control-protein annotation, profiling panel (AID 1140); conditions: WGA-A647 binding, 635 nm fluorescence, higher = more signal;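 further: score merges 667 nm feature emission with signal to noise over triplicate slides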
[9] = molecular target: Luciferin 4-monooxygenase (Photinus pyralis) (UniProt P08659); experiment: inhibition of purified Photinus pyralis luciferase – biochemical, luminescence, purified enzyme, 2006 set, primary screen (AID 1141); conditions: purified firefly luciferase, SteadyGlo luminescence, 30 min; higher = more signal, called active from +8 up or from −8 down;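 further: cell-free assay with purified firefly luciferase at 100 ng per well in PBS; test concentration not given here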
[10] = system: Wnt5a (protein binding on small-molecule microarray); experiment: small molecules binding Wnt5a protein – biophysical, small-molecule microarray, 635/667 nm fluorescence, primary screen (AID 1142); conditions: 635 nm fluorescence, higher = more signal;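 further: fluorescence read at 667 nm with signal to noise per printed feature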
[11] = ATP-based viability of Huh7 replicon cells – cell-based, CellTiter-Glo luminescence, basal, 48 h, cytotoxicity control for HCV replication inhibitor project, primary screen (AID 1143); conditions: higher = more signal, called active from +8 up or from −8 down;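 further: Huh7 hepatoma cells carrying a hepatitis C replication reporter with no stimulus; test concentration not given here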
[12] = Pseudomonas biofilm growth suppression – PAO1 strain, BacTiter-Glo luminescence, LB-PBS, primary screen (AID 1144); conditions: P. aeruginosa PAO1 biofilm, 12 h, higher = more signal
[13] = basal CRE-LacZ reporter activity in PC12 – cell-based, unstimulated, primary screen (AID 1145); conditions: no forskolin, luminescence, 4.5 h, higher = more signal, called active from +8 up or from −8 down
[14] = forskolin-driven CRE-LacZ activity in PC12 – cell-based, CRE-LacZ reporter, forskolin-stimulated, primary screen (AID 1146); conditions: luminescence, 4.5 h, higher = more signal, called active from +8 up or from −8 down;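 further: PC12 cells with 6xCRE LacZ reporter stimulated by forskolin 10 µM; beta-galactosidase reporter signal reflecting CREB driven transcription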
[15] = molecular target: Streptavidin (Streptomyces avidinii) (UniProt P22629); experiment: compounds binding control protein streptavidin – biophysical, small-molecule microarray, 635/667 nm fluorescence, artefact control for SMM compound annotation, primary screen (AID 1147); conditions: higher = more signal;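 further: signal reflects streptavidin binding to arrayed compounds as a control protein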
[16] = probe aInhba binding on compound microarray – biochemical, small-molecule microarray, 635/667 nm fluorescence, primary screen (AID 1148); conditions: higher = more signal;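 further: score merges 667nm spot fluorescence with signal-to-noise for antibody binding to printed compounds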
Torsin-1A (Homo sapiens) [17] = molecular target: Torsin-1A (Homo sapiens) (UniProt O14656); experiment: TOR1A wild-type binding on microarray – cell lysate, small-molecule microarray, lysate, 635/667 nm, primary screen (AID 1149); conditions: COS7 hTOR1A-WT lysate, 635 nm fluorescence, higher = more signal
Torsin-1A (Homo sapiens) [18] = molecular target: Torsin-1A (Homo sapiens) (UniProt O14656); experiment: torsin A mutant lysate binding on microarrays – cell lysate, small-molecule microarray, COS7 lysate, 635/667 nm fluorescence, primary screen (AID 1150); conditions: COS7 hTOR1A mutant lysate, 635 nm fluorescence, higher = more signal;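 further: score pools 667 nm emission and signal to noise measuring lysate protein binding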
[19] = system: Sonic hedgehog protein (Shh); experiment: Sonic hedgehog microarray binding compounds – biochemical, small-molecule microarray, 635/667 nm fluorescence, primary screen (AID 1151); conditions: 635 nm fluorescence, higher = more signal;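 further: Shh protein binding to compounds spotted on small-molecule microarray slides; score combines spot fluorescence intensity with signal-to-noise across triplicate slides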

Chain of Streptavidin (Streptomyces avidinii) (P22629 whole entry, looked up): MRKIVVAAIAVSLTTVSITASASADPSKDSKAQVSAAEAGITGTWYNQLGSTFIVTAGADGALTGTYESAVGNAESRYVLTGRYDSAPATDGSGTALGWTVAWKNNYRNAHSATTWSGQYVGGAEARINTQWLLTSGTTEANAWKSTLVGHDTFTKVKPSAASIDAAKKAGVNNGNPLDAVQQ
Chain of Follistatin (Homo sapiens) (P19883 whole entry, looked up): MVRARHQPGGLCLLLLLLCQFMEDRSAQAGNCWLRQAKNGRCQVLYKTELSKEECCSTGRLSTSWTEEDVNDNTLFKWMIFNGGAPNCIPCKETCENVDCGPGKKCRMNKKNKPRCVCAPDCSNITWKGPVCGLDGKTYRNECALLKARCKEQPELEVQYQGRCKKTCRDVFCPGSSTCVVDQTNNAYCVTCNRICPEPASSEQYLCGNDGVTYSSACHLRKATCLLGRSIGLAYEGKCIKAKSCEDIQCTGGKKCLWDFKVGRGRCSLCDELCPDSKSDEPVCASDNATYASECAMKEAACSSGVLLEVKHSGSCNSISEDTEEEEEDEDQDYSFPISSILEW
Chain of Torsin-1A (Homo sapiens) (O14656 whole entry, looked up): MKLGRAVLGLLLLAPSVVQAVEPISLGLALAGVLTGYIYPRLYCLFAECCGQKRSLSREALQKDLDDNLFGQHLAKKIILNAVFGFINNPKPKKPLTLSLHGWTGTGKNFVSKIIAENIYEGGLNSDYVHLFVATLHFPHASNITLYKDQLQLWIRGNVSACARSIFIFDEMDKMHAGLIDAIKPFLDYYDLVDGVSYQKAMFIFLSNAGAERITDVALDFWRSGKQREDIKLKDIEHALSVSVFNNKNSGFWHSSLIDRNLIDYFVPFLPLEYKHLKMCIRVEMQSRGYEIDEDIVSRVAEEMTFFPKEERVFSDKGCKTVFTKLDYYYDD
Chain of Focal adhesion kinase 1 (Homo sapiens) (Q05397 whole entry, looked up): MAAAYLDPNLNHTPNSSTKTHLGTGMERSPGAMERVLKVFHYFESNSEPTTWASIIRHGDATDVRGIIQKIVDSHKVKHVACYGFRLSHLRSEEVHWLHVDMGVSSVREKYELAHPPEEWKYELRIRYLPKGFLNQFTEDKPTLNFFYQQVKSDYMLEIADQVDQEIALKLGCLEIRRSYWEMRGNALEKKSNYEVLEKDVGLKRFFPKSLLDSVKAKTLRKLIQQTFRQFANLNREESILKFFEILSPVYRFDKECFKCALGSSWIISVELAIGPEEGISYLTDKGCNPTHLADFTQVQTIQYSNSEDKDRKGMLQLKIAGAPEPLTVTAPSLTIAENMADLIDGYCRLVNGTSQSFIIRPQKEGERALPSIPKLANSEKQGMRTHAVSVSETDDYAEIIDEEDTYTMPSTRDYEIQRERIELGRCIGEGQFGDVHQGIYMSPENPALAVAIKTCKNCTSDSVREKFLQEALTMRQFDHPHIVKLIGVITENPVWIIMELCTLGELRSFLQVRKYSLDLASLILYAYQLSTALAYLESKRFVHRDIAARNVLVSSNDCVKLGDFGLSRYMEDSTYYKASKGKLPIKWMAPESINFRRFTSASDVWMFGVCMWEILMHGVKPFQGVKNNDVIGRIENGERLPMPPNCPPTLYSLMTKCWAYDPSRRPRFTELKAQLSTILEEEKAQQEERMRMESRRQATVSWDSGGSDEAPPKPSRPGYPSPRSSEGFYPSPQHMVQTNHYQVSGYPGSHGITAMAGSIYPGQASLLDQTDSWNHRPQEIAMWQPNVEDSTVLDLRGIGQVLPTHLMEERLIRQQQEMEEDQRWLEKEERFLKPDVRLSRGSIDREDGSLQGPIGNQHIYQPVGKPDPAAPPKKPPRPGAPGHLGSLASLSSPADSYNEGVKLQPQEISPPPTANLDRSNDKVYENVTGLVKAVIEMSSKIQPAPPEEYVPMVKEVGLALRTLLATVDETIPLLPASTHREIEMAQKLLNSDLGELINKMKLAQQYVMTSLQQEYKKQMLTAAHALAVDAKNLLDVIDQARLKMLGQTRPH
Chain of Fibroblast growth factor 2 (Homo sapiens) (P09038 whole entry, looked up): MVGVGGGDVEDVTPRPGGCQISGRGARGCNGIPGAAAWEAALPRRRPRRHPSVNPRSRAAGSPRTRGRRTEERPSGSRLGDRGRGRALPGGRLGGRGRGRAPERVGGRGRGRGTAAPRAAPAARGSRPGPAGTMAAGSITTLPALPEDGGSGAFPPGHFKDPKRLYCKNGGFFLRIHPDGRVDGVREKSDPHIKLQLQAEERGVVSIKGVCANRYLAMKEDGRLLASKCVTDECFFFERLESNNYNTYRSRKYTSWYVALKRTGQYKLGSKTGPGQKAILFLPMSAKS
Chain of Luciferin 4-monooxygenase (Photinus pyralis) (P08659 whole entry, looked up): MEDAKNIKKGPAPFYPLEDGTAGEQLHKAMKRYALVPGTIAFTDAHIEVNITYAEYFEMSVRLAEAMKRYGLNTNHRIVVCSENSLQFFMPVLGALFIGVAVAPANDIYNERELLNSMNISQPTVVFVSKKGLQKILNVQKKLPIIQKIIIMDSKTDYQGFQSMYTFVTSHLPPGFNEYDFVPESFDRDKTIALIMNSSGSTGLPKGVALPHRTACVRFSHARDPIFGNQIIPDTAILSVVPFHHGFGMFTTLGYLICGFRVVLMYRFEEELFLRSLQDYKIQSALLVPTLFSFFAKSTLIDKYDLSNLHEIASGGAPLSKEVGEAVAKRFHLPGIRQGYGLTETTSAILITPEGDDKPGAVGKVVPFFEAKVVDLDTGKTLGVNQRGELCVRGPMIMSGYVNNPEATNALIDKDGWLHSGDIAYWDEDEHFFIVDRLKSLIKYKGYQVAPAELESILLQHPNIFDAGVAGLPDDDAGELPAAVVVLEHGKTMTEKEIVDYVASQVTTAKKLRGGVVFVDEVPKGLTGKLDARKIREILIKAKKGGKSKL

| Compound | composite z-score [1] | composite z-score [2] | composite z-score [3] | composite z-score [4] | composite z-score [5] | composite z-score [6] | z-score [7] | composite z-score (Lefty1) | composite z-score [8] | z-score [9] | composite z-score [10] | z-score [11] | z-score [12] | z-score [13] | z-score [14] | composite z-score [15] | composite z-score [16] | composite z-score (Torsin-1A (Homo sapiens) [17]) | composite z-score (Torsin-1A (Homo sapiens) [18]) | composite z-score [19] |
| --- | --- | --- | --- | --- | --- | --- | --- | --- | --- | --- | --- | --- | --- | --- | --- | --- | --- | --- | --- | --- |
| CC(=O)n1cc(C(O)C2C=CC3C(=O)N(Cc4ccccc4)C(=O)C3N2n2cnnc2)c2ccccc21 (stereo not given) | 0.483 | 0.0022 | 0.418 | 0.948 | 0.0251 | -0.465 | -0.463 | 0.204 | 0.505 | 0.702 (inactive) | 0.363 | 0.276 (inactive) | 1.3 (inactive) | 0.631 (inactive) | -0.696 (inactive) | 1.05 | -0.152 | -0.466 | -0.0022 | 0.204 |
| C=CC[C@]12N=C(c3ccc(OCCCO)cc3)O[C@H]1c1ccccc1N(C)C2=O | 2.7 | 1.2 | 1.37 | 0.325 | 1.46 | 0.837 | -0.829 | 0.501 | 0.675 | -7.68 (inactive) | 0.305 | -4.59 (inactive) | -1.2 (inactive) | 0.549 (inactive) | -1.18 (inactive) | -0.283 | 0.435 | -0.0323 | 0.468 | 1.28 |
| COCCOC(=O)N1C(=O)[C@@]2(c3cc(C#CCC(C(=O)OC)C(=O)OC)ccc31)[C@H](c1ccc(OCCO)cc1)N1[C@H](c3ccccc3)[C@H](c3ccccc3)OC(=O)[C@H]1[C@@H]2C(=O)N1CCN(c2ncccn2)CC1 | 1.94 | 1.25 | -0.0555 | 0.947 | 1.36 | 1.23 | -1.48 | 1.29 | 0.939 | -0.506 (inactive) | 0.672 | -4.96 (inactive) | -1.65 (inactive) | -1.42 (inactive) | -0.912 (inactive) | 0.945 | 0.122 | 1.19 | 0.6 | 2.09 |
| O=C1C[C@]2(c3ccc([N+](=O)[O-])cc3)C(=O)N(Cc3ccccc3)c3cc(CO)ccc3[C@H]2N1CC12CC3CC(CC(C3)C1)C2 | -1.43 | -0.835 | -0.536 | -1.28 | -1.06 | -0.653 | -0.0834 | -1.17 | -0.786 | -0.271 (inactive) | -0.186 | 0.349 (inactive) | 0.435 (inactive) | -0.491 (inactive) | 0.245 (inactive) | -1.04 | -0.325 | -0.659 | 0.263 | -0.419 |
| C=CCN1C(=O)[C@@]2(O[C@@H](CCn3cc([C@H](O)c4ccccc4)nn3)[C@H]([Si](C)(C)c3ccc(OC)cc3)[C@H]2C)c2ccccc21 | 0.351 | 1.14 | 0.287 | 0.371 | 1.18 | 0.761 | 0.493 | 1.2 | 0.875 | 0.586 (inactive) | 0.351 | -3.85 (inactive) | 0.0526 (inactive) | 3.9 (inactive) | -0.448 (inactive) | -0.0664 | 0.134 | -0.0628 | -0.168 | 1.7 |
| COCCOC(=O)N1C(=O)[C@@]2(c3cc(C#CC4=CCCCC4)ccc31)[C@H](c1ccc(O)cc1)N1[C@H](c3ccccc3)[C@H](c3ccccc3)OC(=O)[C@H]1[C@@H]2C(=O)Nc1nc2ccccc2s1 | 0.494 | 1.21 | 0.822 | 0.93 | 0.862 | 1.08 | -1.94 | 1.52 | 0.657 | -0.946 (inactive) | 0.365 | -0.799 (inactive) | -0.424 (inactive) | 0.476 (inactive) | 2.17 (inactive) | 1.18 | 0.52 | 0.776 | 0.89 | 1.73 |
| Cc1ccc(S[C@]2(C(=O)NCC(F)(F)F)CC(=O)N(Cc3ccccc3)[C@@H]2c2ccc(CO)cc2)cc1 | -0.951 | 0.389 | -0.0414 | -1.16 | -0.739 | -0.683 | -0.483 | -0.758 | -0.693 | 0.519 (inactive) | -0.264 | -4.85 (inactive) | -0.485 (inactive) | 0.829 (inactive) | 0.906 (inactive) | -1.23 | 0.0171 | -0.2 | -0.238 | -0.243 |
| COc1ccc(NC(=O)O[C@H]2[C@H](OC(=O)Nc3ccc4c(c3)OCO4)[C@@H](OC(=O)Nc3ccc4c(c3)OCO4)[C@@H](OC)O[C@@H]2CO)cc1 | 1.34 | 1.25 | 0.316 | 0.922 | 1.16 | 0.802 | -0.669 | 0.598 | 0.943 | -4.27 (inactive) | 0.201 | -3.73 (inactive) | -0.488 (inactive) | 1.85 (inactive) | -0.559 (inactive) | 1.38 | 0.277 | 0.812 | 1.27 | 1.27 |
| CO[C@H]1O[C@H](CO)[C@@H](OC(=O)Nc2ccc(Oc3ccccc3)cc2)[C@H](OC(=O)Nc2ccccc2-c2ccccc2)[C@@H]1OC(=O)Nc1ccccc1-c1ccccc1 | 0.818 | 1.07 | 0.263 | 0.964 | 0.595 | 0.295 | -0.426 | 0.841 | 0.773 | -0.69 (inactive) | 0.58 | -4.64 (inactive) | -0.935 (inactive) | -0.198 (inactive) | -0.355 (inactive) | 0.819 | 0.588 | -0.21 | 0.408 | 0.74 |
| COC(=O)C1(Cc2ccccc2)C=C2C(=C(C(C)C)C(=O)C2C)CN1 (stereo not given) | 3.27 | -0.11 | 0.757 | -0.72 | -1.25 | -1.07 | -1.83 | -1.36 | 0.349 | 1.27 (inactive) | 0.131 | -0.576 (inactive) | 0.429 (inactive) | 0.59 (inactive) | -0.173 (inactive) | -0.333 | 0.147 | 0.334 | 0.707 | -0.45 |
